An excerpt weighted towards active compounds, which were near 19% of everything screened.
ELG1 DNA repair – blocks ELG1-dependent DNA repair in HEK293T cells; HEK293T ELG1-luciferase reporter, luminescence, 16 h; DNA damage induced by 5-fluorouridine; Potency, µM (highest dose often 46.1 µM), for the others: at the top dose activity change, negative = inhibition, most hits filed as inhibitors; 2.3% of 330,000 active; AID 504467; note: potency is the fitted concentration of half-maximal effect; nearly all actives have a fitted effect of over 55% in size
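DMSO vehicle served as the neutral condition. Each well held 2,000 cells given 5-fluorouridine plus compound; after 16 hr at 37 °C/5% CO2, ONE-Glo was added and luciferase measured 30 min later.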
TDP1 cell noCPT – qHTS for Inhibitors of human tyrosyl-DNA phosphodiesterase 1 (TDP1): qHTS in cells in absence of CPT; AID 686978, 2013; 15% of 420,000 active; DT40 Tdp1-/- hTDP1 cells, no CPT, ATP luminescence, 48 h; Potency, µM (series often up to 46.2 µM), for the others: at the top dose activity change, negative = growth inhibition, most hits filed as inhibitors; note: potency is the fitted concentration of half-maximal effect; nearly all actives have a fitted effect of over 55% in size
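A cellular qHTS used chicken DT40 cells lacking endogenous Tdp1 but carrying stably transfected human TDP1. Compounds were applied without camptothecin, and cell growth kinetics were judged by ATP-dependent luminescence after ≥48 hr.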
DT40 TDP1 CPT – growth inhibition of DT40 Tdp1-/-;hTDP1 cells with camptothecin (screen for TDP1 inhibitors); chicken DT40 Tdp1-/-;hTDP1 cells + 20 nM CPT, ATP luminescence, 48 h; Potency, µM (highest dose often 46.2 µM), without a hit: at the highest dose activity change, negative = growth inhibition, hits mostly inhibitors; 12% of 420,000 active; note: potency is the fitted concentration of half-maximal effect; nearly all actives have a fitted effect of over 55% in size
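Cell growth measured by CellTiter-Glo luminescence after a minimum 48 h, 37 C compound exposure with 20 nM CPT in Tdp1-knockout DT40 cells stably expressing hTDP1, seeded 400/well; qHTS titration format.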
TDP1 inh – inhibitors of human tyrosyl-DNA phosphodiesterase TDP1; 0.28% of 350,000 active; recombinant TDP1, AlphaScreen DNA substrate cleavage; AID 485290; Q9NUW8; Potency, µM (titrated, usually from 130 µM), inactives show at the highest dose activity change, negative = inhibition, actives largely listed as inhibitors; note: potency is the fitted concentration of half-maximal effect; nearly all actives have a fitted effect of over 40% in size
Target sequence (Q9NUW8 whole entry, looked up): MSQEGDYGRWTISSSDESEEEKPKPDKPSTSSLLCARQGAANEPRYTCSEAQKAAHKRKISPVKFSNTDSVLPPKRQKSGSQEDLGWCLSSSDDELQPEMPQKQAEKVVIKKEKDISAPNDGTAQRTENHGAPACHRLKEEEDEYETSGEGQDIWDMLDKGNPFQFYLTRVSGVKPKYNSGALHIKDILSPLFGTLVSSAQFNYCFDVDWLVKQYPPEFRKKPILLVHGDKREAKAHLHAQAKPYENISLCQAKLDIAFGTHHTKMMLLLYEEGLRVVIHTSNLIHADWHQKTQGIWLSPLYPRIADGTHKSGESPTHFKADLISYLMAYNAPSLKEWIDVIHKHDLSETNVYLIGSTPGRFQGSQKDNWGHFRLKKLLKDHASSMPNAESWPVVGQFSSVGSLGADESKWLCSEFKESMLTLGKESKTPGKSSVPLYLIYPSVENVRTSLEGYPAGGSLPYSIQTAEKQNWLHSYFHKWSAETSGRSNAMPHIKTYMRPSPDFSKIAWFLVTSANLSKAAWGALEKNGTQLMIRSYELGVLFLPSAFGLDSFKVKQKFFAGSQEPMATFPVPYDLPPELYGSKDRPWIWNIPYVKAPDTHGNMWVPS
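Recombinant human Tdp1 (E. coli-expressed, 1 nM final) preincubated with compounds 15 min at room temperature, then 5'-biotin/3'-phosphotyrosine-FITC DNA substrate (15 nM final) added for 5 min. AlphaScreen beads (10 ug/ml final) added 10 min; cleavage lowers signal.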
Giardia killer – Giardia lamblia killing | Giardia lamblia trophozoite viability | activity change, % at 7.66 µM, hits read low | 0.15% of 340,000 active | AID 540267; in the data active = activity change below about -80%; inconclusive = between about -30% and that limit;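 note: parasites exposed to compound for two days anaerobically before the ATP read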
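Anaerobic 48 hrs incubation at 37 deg C of 100 trophozoites/well with test compounds; ATPLite 1-Step luminescence, 15-30 min RT, reports cellular ATP as viability.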
IL-1B inflam inh – inflammasome signaling inhibition, IL-1 beta readout. THP-1 LPS/ATP IL-1B secretion, AlphaLISA, 16 h; active compounds read low. activity change, % at 57.5 µM. 4.7% of 360,000 active. AID 743279; in the data active = activity change below about -50%; inconclusive = mostly about -30% to -49%
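Secreted IL-1B measured by AlphaLISA bead assay after 16 h compound exposure of THP-1 cells; compounds (final up to 57.5 uM) added 1 h before LPS (250 ng/mL) and ATP (1.25 mM) stimulation; lower signal means less secretion.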
* hit, by the source's call; ? = inconclusive; · = not tested or not shown; [ ] = another dose, or the depositor's remark. Unless noted, calls come from the whole dose curve; as a rule, active = well fitted curve in the direction sought with a large enough effect; inconclusive = small, poorly fitted or top-dose-only effect, or another doubt; inactive = no such curve, though single readings can be large; an effect the other way counts as inactive or inconclusive. % is set by controls: 0 for no effect and ±100 for the full control effect.

SMILES	ELG1 DNA repair	TDP1 cell noCPT	DT40 TDP1 CPT	TDP1 inh	Giardia killer	IL-1B inflam inh
CS(=O)(=O)c1ccc(S(=O)CC(=O)Oc2ccc(Cl)cc2)c([N+](=O)[O-])c1 (configuration not stated)	?	0.581µM*	1.16µM*	2.6%	11.1	-98.8*
CCn1c2ccccc2c2cc(NC(=O)c3cc(OC)cc(OC)c3)ccc21	?	0.731µM*	1.03µM*	1.9%	-1.0	18.8
CC(C)c1onc(C(=O)Nc2cccc(O)c2)c1[N+](=O)[O-]	?	-5.9%	-19.7%	0.0%	-1.1	-12.3
COc1cc(C(=S)N2CCOCC2)cc(OC)c1OS(=O)(=O)c1ccc(C)cc1	?	3.0%	-9.4%	3.4%	-1.0	-2.8
O=C(C[C@H]1C/C=C\CC[C@@H](Cc2ccc(F)cc2)C(=O)OC[C@H]2CCCN2C1=O)N[C@@H](CO)Cc1ccccc1	-21.3%	14.6µM*	?	0.7%	?	-20.2
CCOC(=O)C1CCN(C(=O)c2cc(S(=O)(=O)N3CCCCCC3)ccc2OC)CC1	0.0%	-2.1%	-3.5%	·	2.8	-0.2
COC(=O)C(C(=O)OC)[C@@H](NC(=O)OCc1ccccc1)c1ccccc1	·	·	·	5.6%	·	·
CC1(C)C2CCC(C2)C1C/C=N/NC(N)=S (configuration not stated)	-17.7%	?	?	0.0%	-8.5	-30.0
N#C/C(=N\Nc1ccc(S(=O)(=O)N2CCCCCC2)cc1)C(N)=S	20.6µM*	?	?	5.1%	12.9	-23.8
CCOc1ccc(CN2CCN(C(=O)c3cccc(F)c3)CC2)cc1	?	-21.9%	-24.6%	-4.4%	1.9	-59.6*
Cc1ccc(N/C(N)=N/c2nc3c(c(=O)[nH]2)CCCC3)c(C)c1	10.9%	11.6µM*	13µM*	4.0%	-10.1	-20.0
CCCCn1cc(S(=O)(=O)c2ccc(C)cc2)c(=O)c2cc(F)c(N3CCCCC3)cc21	·	13µM*	18.4µM*	2.5%	·	·
CCOC(=O)N1CCc2c(sc3c2c(=O)n(Cc2ccccc2)c(=O)n3Cc2cccc(Cl)c2)C1	·	20.6µM*	10.3µM*	3.8%	·	·
N/C(=N\S(=O)(=O)c1cc(C(F)(F)F)cc(C(F)(F)F)c1)c1ccncc1	3.4%	?	-4.1%	5.7%	9.4	16.5
C=C[C@@H]1c2c(F)cccc2N(S(=O)(=O)c2ccc(C)cc2)[C@H](c2ccc(OC(C)=O)cc2)C1(C#N)C#N	?	20.6µM*	?	0.3%	1.2	-6.6
Cc1ccc(NC(=O)c2cccc3c2-c2ccccc2C3=O)cc1C	-5.0%	?	?	3.6%	-14.8	49.7
Cc1cc2[nH]c3c(=O)n(Cc4ccccc4F)ncc3c2s1	·	·	·	-0.2%	·	·
CC(=O)c1ccc(N2CCN(C(=O)c3ccc(Cn4c(=O)[nH]c5ccccc5c4=O)cc3)CC2)cc1	·	16.4µM*	10.3µM*	4.4%	·	·
c1ccc2oc(-c3ccc(Nc4nc(N5CCOCC5)nc(N5CCOCC5)n4)cc3)nc2c1	·	-29.7%	-25.6%	·	-9.5	14.4
COc1ccccc1N(C)S(=O)(=O)c1ccc(Cl)c(C(=O)NNC(=O)c2ccccc2O)c1	26.2%	?	?	-12.1%	12.5	111.7
COCCn1c(=O)cnc2cnc(Nc3cccc(OC)c3)nc21	·	?	9.2µM*	·	·	·
CCCCNCCOCCOc1ccccc1-c1ccccc1	-14.0%	29.1µM*	23.1µM*	-2.8%	0.0	?
Cc1ccc(S(=O)(=O)N2CC3(O)CN(C(=O)OC(C)C)N(C(=O)OC(C)C)CC3(OC(=O)NC3CC3)C2)cc1 (configuration not stated)	·	?	?	·	·	-21.0
O=[N+]([O-])c1ccc(SCCc2ccncc2)cc1	?	20.6µM*	?	10.3%	4.8	-4.9
CC(C)N(Cc1nc(-c2ccccc2)no1)C(=O)CN(C)S(=O)(=O)c1ccc(Br)cc1	?	?	-24.2%	3.1%	-2.7	-1.9
SMILES	ELG1 DNA repair	TDP1 cell noCPT	DT40 TDP1 CPT	TDP1 inh	Giardia killer	IL-1B inflam inh
CC(C)CC(=O)NC(NC(=S)Nc1ccccc1)C(Cl)(Cl)Cl (configuration not stated)	-16.1%	?	?	0.0%	-1.3	-77.1*
Cc1ccccc1-c1cc2nc(NCCOc3ccccc3)n(C)c(=O)c2s1	·	?	?	·	·	20.5
Cc1cc(C)n(-c2ncc(C#N)cn2)n1	6.0%	-0.6%	3.2%	0.0%	10.7	8.4
COc1ccc(CCNC(=O)CN(c2cc(C)cc(C)c2)S(=O)(=O)c2c(C)noc2C)cc1OC	-2.2%	18.4µM*	?	2.0%	-10.9	-3.6
COc1ccc(N2C(=O)Cc3cc(OC)c(OC)cc3C2c2ccc(F)cc2)cc1 (configuration not stated)	·	?	23.1µM*	9.8%	·	·
CCc1ccc(Oc2c(C(F)(F)F)oc3c(CN4CCN(C)CC4)c(O)ccc3c2=O)cc1	·	25.9µM*	?	3.2%	·	·
COc1ccccc1N1CCN(CCCNC(=O)c2cnn(-c3ccccc3)c2C2CCN(C(=O)OC(C)(C)C)CC2)CC1	·	16.4µM*	16.4µM*	0.0%	·	·
CC(C)N(C(=O)CSc1nc2c([nH]1)c(=O)n(C)c(=O)n2C)c1ccccc1	-8.1%	-17.6%	?	1.0%	6.1	22.2
Cc1ccccc1C(=O)OCc1cc(=O)n2c(C)csc2n1	·	?	-18.8%	7.1%	·	·
Cc1ccc(CNC(=O)CCSCCC(=O)NCc2ccc(C)cc2)cc1	12.4%	4.0%	-20.5%	0.5%	-15.4	-10.0
COc1ccc(OCc2cc(=O)c3ccc4c(c3o2)C=CC(C)(C)O4)cc1OC	?	?	16.4µM*	7.3%	-13.4	-12.3
CN1C(=O)/C(=C\c2ccco2)N=C1c1ccc(Cl)cc1Cl	3.7%	-20.8%	?	·	-0.7	-21.5
COc1ccc(Cc2nc3ccc(C(=O)NC(C)Cc4ncccc4C)cc3o2)cc1OC (configuration not stated)	?	?	18.4µM*	3.1%	6.5	-8.4
COc1ccccc1N/C(=N/S(=O)(=O)c1ccc(C)cc1)c1ccc(Cl)cc1	2.0%	?	16.4µM*	7.8%	5.4	-24.9
Cc1ccc(C(=O)Nc2nc(C(N)Cc3ccc(C(F)(F)F)cc3)cs2)cc1 (configuration not stated)	·	?	?	·	·	-64.5*
COc1ccccc1C(=O)NNC(=O)C(=O)NC1CCCCC1	?	?	20.6µM*	8.4%	14.6	13.1
